Results taken from PubChem BioAssay.

Experiment: probe aWnt5a binding to arrayed compounds – biochemical, biotinylated probe, 635/667 nm fluorescence, primary screen (AID 1113);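 also: score merges 667 nm fluorescence intensity with signal-to-noise per printed feature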
Conditions: small-molecule microarray, higher = more signal

Row | SMILES | composite z-score
1 | CCOC(=O)C[C@H]1[C@H](OC(=O)c2ccccc2-c2ccccc2)[C@@H](NC(=O)c2ccc3ccccc3n2)c2cc(OCCCO)ccc2N1C(=O)Cc1ccc(OC)cc1 | -0.124
2 | CCOc1cc(C(O)C2C=CC3C(=O)NC(=O)C3N2Nc2ccc(Cl)cc2Cl)ccc1O (stereo not given) | -0.154
3 | Cc1ccc(NN2C(C(O)c3c(F)cccc3Cl)C=CC3C(=O)N(C4CCCCC4)C(=O)C32)cc1 (stereo not given) | -0.0179
4 | CCOC(=O)C[C@H]1[C@H](OC(=O)c2ccc(-c3ccccc3)cc2)[C@@H](NC(=O)CC(C)C)c2cc(OCCCO)ccc2N1C(=O)c1ccc2ccccc2n1 | -0.0678
5 | COC(=O)[C@@]1(Cc2ccccc2)[C@H]2c3cc(C(=O)N4CCCC4)n(CCc4ccccn4)c3C[C@H]2CN1C(=O)c1ccccc1 | -0.0776
6 | Cc1ccc(S[C@]2(C(=O)NC(C)C)CC(=O)N(Cc3cc(C(F)(F)F)cc(C(F)(F)F)c3)[C@@H]2c2ccc(CO)cc2)cc1 | 0.0857

Experiment: probe aShh binding to arrayed compounds – biochemical, biotinylated probe, 635/667 nm fluorescence, primary screen (AID 1114);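 also: probe is biotin-labelled aShh protein from a stem cell growth factor screen; measures binding of labelled protein to compounds printed on the slide; score merges feature fluorescence at 667 nm with signal-to-noise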
Conditions: small-molecule microarray, higher = more signal

Row | SMILES | composite z-score
7 | CC(C)[Si]1(C(C)C)OCc2cc(C3CC3)nc(-c3ccc(Oc4ccccc4)cc3)c21 | -0.117
8 | O=C1NC(=O)C2C1C=CC(C(O)c1ccco1)N2Nc1ccc(Cl)cc1Cl (stereo not given) | 0.111
9 | Cc1ccc(N2C(=O)c3ccccc3[C@@H](C(=O)NCCCN(C)C)[C@@H]2c2ccc(CO)cc2)nc1 | -0.452
10 | CCCCCCc1nc(Cc2cc(OC)c(OC)c(OC)c2)cc2c1[Si](C(C)C)(C(C)C)OC2 | -0.214
11 | CCOC(=O)C1=C[C@@H](C(C)(C)C)N(S(=O)(=O)c2ccc(C)cc2)[C@H]1c1cccc2ccccc12 | -0.156
12 | COc1cc2c(cc1O)C(c1cccs1)N(Cc1cc3c(cc1Br)OCO3)CC2 (stereo not given) | 0.23
13 | C=CCNC(=O)[C@@H]1[C@H]2C(=O)O[C@H](c3ccccc3)[C@H](c3ccccc3)N2[C@H](c2ccccc2OCCO)[C@@]12C(=O)Nc1ccc(C#CCC(C(=O)OC)C(=O)OC)cc12 | -0.147
14 | C=CCN1C(=O)[C@]2(CCS(=O)(=O)c3ccccc3)N=C(c3ccc(OCCCO)cc3)O[C@@H]2c2ccccc21 | 0.365
15 | CC(c1ccccc1)C(O)C1C=CC2C(=O)N(C)C(=O)C2N1Nc1ccccc1 (stereo not given) | 0.208
16 | N#Cc1ccc(NN2C(C(O)c3ccc(Br)cc3)C=CC3C(=O)N(c4ccccc4)C(=O)C32)cc1 (stereo not given) | 0.162
17 | COc1ccc([Si](C)(C)[C@@H]2[C@@H](CCO)O[C@]3(C(=O)N(Cc4cccc(NC(=O)[C@H](C)O)c4)c4ccccc43)[C@H]2C)cc1 | 0.223
18 | CCCCC(CC)C(O)C1C=CC2C(=O)N(C)C(=O)C2N1Nc1ccccc1 (stereo not given) | 0.0181
19 | COCCOC(=O)N1C(=O)[C@@]2(c3cc(C#CCCO)ccc31)[C@H](c1ccc(OCCO)cc1)N1[C@H](c3ccccc3)[C@H](c3ccccc3)OC(=O)[C@H]1[C@@H]2C(=O)Nc1nc2ccccc2s1 | 0.626
20 | [N-]=[N+]=NCc1ccccc1[C@@H]1OC(c2ccc(OCCCO)cc2)=N[C@]1(CCS(=O)(=O)c1ccccc1)C(=O)O | 0.0469
21 | O=C1C[C@]2(c3ccc([N+](=O)[O-])cc3)C(=O)N(C3CC3)c3cc(CO)ccc3[C@H]2N1CC12CC3CC(CC(C3)C1)C2 | -0.124
22 | CCCC[C@@H]1C[C@H]1[C@@H](NC(=O)c1cccs1)c1ccccc1C(F)(F)F | 0.663
23 | O=C(Cc1ccccc1)[C@H]1C2C=CCCC(c3ccccc3)=C2CN1Cc1ccccc1 (stereo not given in full) | -0.124
24 | COC(=O)[C@]1(CCS(=O)(=O)c2ccccc2)N=C(c2ccc(OCCCO)cc2)O[C@@H]1c1ccccc1N=[N+]=[N-] | 0.232
25 | COCCOC(=O)N1C(=O)[C@@]2(c3cc(C#CC4=CCCCC4)ccc31)[C@H](c1ccccc1OCCO)N1[C@H](c3ccccc3)[C@H](c3ccccc3)OC(=O)[C@H]1[C@@H]2C(=O)N1CCN(c2ncccn2)CC1 | 0.0048
26 | CN(C)C(=O)[C@@]1(Cc2ccccc2)N=C(c2ccc(OCCCO)cc2)O[C@H]1c1ccccc1 | 0.0654
27 | COc1ccc(C#Cc2ccc3c(c2)[C@]2(C(=O)N3)[C@H](C(=O)O)[C@H]3C(=O)O[C@H](c4ccccc4)[C@H](c4ccccc4)N3[C@@H]2c2ccc(O)cc2)cc1 | 0.214
28 | CCCCC[C@H]1OC[C@@]23C=C(Br)[C@@H](CC12)[C@@]1(CO1)C3=O (stereo not given in full) | 0.0796
29 | CC1CC/C=C\[C@H]2OC34C=CCN(c5ccc(Cl)cc5)C(=O)[C@H]3N(C(C)CO)C(=O)[C@]4(C)C2C(=O)O1 (stereo not given in full) | -0.289
30 | COc1cc2c(cc1O)C(C1CC1)N(Cc1cccc(OC(F)(F)F)c1)CC2 (stereo not given) | -0.0793
